# Test results taken from PubChem BioAssay AID624483 (NMMLSC, 2012).
# About 11,000 (3.1%) of roughly 360,000 compounds were called active. Not shown: some 2% with an inconclusive outcome. What follows is part of a selection rich in actives, with near analogues and random picks from the rest. A number with no mark means an inactive call. Rule as the data show it: active = fluorescence intensity above about 16000; inconclusive = no clear call, values can overlap the other calls; inactive = below that.
# Test: compound fluorescence in toxin protease inhibitor counterscreen, primary screen, artefact control for toxin protease inhibitor project, biochemical, multiplex microsphere, HTS (AID 624483)
# Conditions: compound autofluorescence counterscreen, microsphere flow cytometry; hits give high values
row,Structure (SMILES),fluorescence intensity
1,CC(=O)Nc1cccc(-c2ccnc3c2CC(C)(C(=O)NCc2ccco2)O3)c1 (configuration not stated),3800
2,COc1cccc(Cn2cc(/C=N/NC(=O)c3cc(O)cc(O)c3)c3ccccc32)c1,5960
3,COCc1[nH]nc2c1C(C1C=CCCC1)C(C#N)=C(N)O2 (configuration not stated),11600
4,CCOc1ccc(CCN2C(=O)C(=O)N([C@@H](Cc3ccc(O)cc3)CN3CCC[C@H]3CN3C(=O)C(=O)NC[C@@H]3CC(C)C)C[C@@H]2Cc2ccccc2)cc1,4410
5,COc1ccc(C)cc1NC(=O)CSc1ccc(Cl)cc1,2540
6,C[C@H](NC(=O)[C@@H]1CCCN1C(=O)[C@@H]1CCCN1C(=O)c1ccccc1)c1ccccc1,6120
7,CNc1cnc(-c2cc(OC)c(OC)c(OC)c2)cn1,3800
8,COc1ccccc1C(=O)NC(=S)Nc1ccccc1N1CCCCC1,5870
9,CCOC(=O)C1=CC[C@@H](c2ccccc2)N(S(=O)(=O)c2ccc(C)cc2)[C@H]1c1cccc(OC)c1,6140
10,Cc1ccc(SCC2=NNC(=O)C2)cc1,22700 (active)
11,Cc1ccc(-c2ccnc3nc(Sc4ncc(C(F)(F)F)cc4Cl)nn23)cc1,23100 (active)
12,O=C(N1CCCCC1)N1CCN(C(=O)N2CCCCC2)CC1,3210
13,CC(=O)C1=CCC(c2ccccc2)N(S(=O)(=O)c2ccc(C)cc2)C1 (configuration not stated),4360
14,COc1ccc(C(NC(=O)C2CCN(CCCc3ccccc3)CC2)c2cccs2)cc1 (configuration not stated),3340
15,NS(=O)(=O)c1ccc(CCNC(=O)COC(=O)COc2cccc(C(F)(F)F)c2)cc1,4060
16,CCCCN(CC)C(=O)CN(C)S(=O)(=O)c1cccc2nsnc12,6470
17,Nc1ccccc1SCc1cc([N+](=O)[O-])cc2c1OCOC2,22000 (active)
18,O=C1CCC(=O)N1CCC(=O)N(C(=O)NC1CCCCC1)C1CCCCC1,3950
19,Cn1c(=O)[nH]c(=O)c2c1nc(NCCCn1ccnc1)n2Cc1cccc(Br)c1,4650

row,Structure (SMILES),fluorescence intensity
1,CCOc1nc(-c2ccc(OC)cc2)ccc1-c1noc(-c2cc(OC)c(OC)c(OC)c2)n1,20200 (active)
2,Cc1cc(C(=O)OCC(=O)Nc2ccccc2Cl)c(C)o1,8500
3,COc1cccc(-c2cc3nc(NCc4ccccc4OC)n(C)c(=O)c3s2)c1,2860
4,CC1CCCN(S(=O)(=O)c2ccc(-c3ccc(=O)[nH]n3)o2)C1 (configuration not stated),5950
5,Cc1ccc(S(=O)(=O)NCC(=O)N(CC(=O)NC(C)(C)C)Cc2cccs2)cc1,23500 (active)
6,COc1cccc(C(NC(C)=O)c2nc(-c3cnc4ccccc4c3)cs2)c1 (configuration not stated),3770
7,COc1ccc(C(=O)Nc2nc(-c3ccc(S(=O)(=O)N4CCOCC4)cc3)cs2)cc1,20400 (active)
8,O=C(CN1CCN(C(=O)c2ccco2)CC1)Nc1ccc2c(c1)OCO2,2540
9,CCOC(=O)c1cc2cc(OC)ccc2n1C1CCN(C)CC1,5150
10,COc1ccccc1-c1cc(NC(C)=O)c2ncc(-c3ccc(F)cc3)n2c1,3190
11,CCCCn1c(SCC(=O)NCC2CCCO2)nc2ccc(N3CCOCC3)cc2c1=O (configuration not stated),21100 (active)
12,Cc1ccccc1CSCC(=O)NC(=O)NC(C)(C)C,11200
13,Cc1ccc(NC(=O)CNCc2ccccn2)cc1S(=O)(=O)N(C)C,4460
14,CC1Cc2ccccc2N1C(=O)CSc1nnc(C2CC2)n1C (configuration not stated),4920
15,CC(=O)c1ccc(N2C(=NC(=O)C(C)C)SC3CS(=O)(=O)CC32)cc1 (configuration not stated),4490
16,O=C(Nc1ccc2c(c1)nc1n2CCCCC1)c1cc(S(=O)(=O)N2CCOCC2)ccc1Cl,2940
17,O=[N+]([O-])c1ccccc1SNc1ccccn1,2510
18,C/C(=N/NC(=O)CCc1ccccc1)c1ccco1,2010
19,CC(C)NS(=O)(=O)c1ccc(OCC(=O)Nc2ccc3c(c2)OCCO3)cc1,4280

row,Structure (SMILES),fluorescence intensity
1,COc1ccc2c(Cl)c(-c3nnco3)sc2c1,3460
2,Cc1ccccc1Cn1c(C)c(C(=O)NCc2cccc(C(F)(F)F)c2)sc1=O,5450
3,O=S(=O)(NCc1ccccc1)c1ccc(S(=O)(=O)N2CCCC2)cc1,4970
4,COc1ccc(NC(=O)CN(Cc2ccccc2)S(C)(=O)=O)cc1OC,2130
5,CC(=O)c1ccc(Nc2nc(C(N)c3ccccc3Cl)cs2)cc1 (configuration not stated),3780
6,COc1ccc(C(C)=O)cc1COc1ccc(Cl)c(C)c1,5920
7,Cc1ccc2c(c1)nnc1nnc(SCC(=O)O)n12,6320
8,CC1CCN(S(=O)(=O)c2ccc(S(=O)(=O)NCc3ccco3)cc2)CC1,6420
9,OCCC1CN(Cc2ccc3nsnc3c2)CCN1C1CCCCC1 (configuration not stated),2180
10,CC[C@]12c3[nH]c4cc(CCC(=O)N(C)C)ccc4c3CCN1C(=O)[C@@H](CC(=O)NCCCn1ccnc1)C[C@@H]2C(=O)N1CCN(C(=O)C2CC2)CC1,3900
11,CN1CCN(c2ccncc2S(=O)(=O)N2CCCC2)CC1,3800
12,N#C/C=C/N1CCN(Cc2ccc3c(c2)OCO3)CC1,3600
13,C[C@H]([C@@H](O)[C@@H](O)[C@@H](C)C(C)(C)C)[C@H]1CC[C@H]2C3CC[C@H]4C[C@H](OS(=O)(=O)O)[C@@H](OS(=O)(=O)O)C[C@]4(C)[C@H]3CC[C@]12C (some centres not stated),4680
14,CCN(CC(=O)Nc1ccc2c(c1)OCCO2)Cc1cc(=O)oc2cc(C)c(C)cc12,10100
15,CCOCCCNS(=O)(=O)Cc1ccccc1,18800 (active)
16,CC(=O)NC(C)(C)C1CC=C(C)/C(=N\O)C1 (configuration not stated),17100 (active)
17,Cc1ccc(Cc2c(-c3ccco3)nc3ccc(Cl)cn23)cc1,5920
18,Cc1cc(C)c2nc(N(CCN(C)C)C(=O)/C=C/c3cccs3)sc2c1,4460
19,O=C1[C@@H](c2ccccc2)[C@@H](c2ccccc2)N1c1cccnc1,3340
